Shown are actives, neighbours in structure and some others; about 3.3% of the full set was active somewhere.
Sm TGR block = qHTS Assay for the Inhibitors of Schistosoma Mansoni Peroxiredoxins | Schistosoma mansoni thioredoxin glutathione reductase (TGR), Q962Y6 | purified TGR, DTNB reduction, TNB absorbance 405 nm | Potency, µM (top dose mostly 114 µM), usual class: inhibitors | actives 3% (n = 360,000); further: nearly all actives have a fitted effect of over 60% in size
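TGR 20 nM + NADPH 100 uM (dispensed conc.), cpd preinc 15 min RT; start with NADPH (500 uM addition) then DTNB (15 mM addition). Kinetic TNB absorbance, 405 nm filter. Four-parameter Hill fit across titration.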
AmpC no deterg = qHTS Inhibitors of AmpC Beta-Lactamase (assay without detergent); P00811; AmpC nitrocefin hydrolysis, absorbance 480 nm, 0.0001% Triton; Potency, µM (doses to about 57.1 µM), usual class: inhibitors; actives 0.52% (n = 330,000); AID 485341, 2010; further: nearly all actives have a fitted effect of over 20% in size
Target sequence (P00811 whole entry, looked up): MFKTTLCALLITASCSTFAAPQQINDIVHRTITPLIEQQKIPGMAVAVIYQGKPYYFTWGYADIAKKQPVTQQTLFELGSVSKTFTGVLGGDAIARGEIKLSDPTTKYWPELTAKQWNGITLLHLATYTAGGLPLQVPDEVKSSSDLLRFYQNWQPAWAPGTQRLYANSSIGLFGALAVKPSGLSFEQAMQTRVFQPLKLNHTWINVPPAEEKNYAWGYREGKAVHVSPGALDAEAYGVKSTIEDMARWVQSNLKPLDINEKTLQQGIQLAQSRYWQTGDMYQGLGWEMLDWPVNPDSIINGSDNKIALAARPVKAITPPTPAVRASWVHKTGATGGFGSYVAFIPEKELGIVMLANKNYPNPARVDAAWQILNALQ
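AmpC (5.3 nM in the dispensed reagent) in 20 mM phosphate pH 7.0 with 0.01% (detergent screen) or 0.0001% Triton X-100 was preincubated with compounds for 15 min at room temperature. Nitrocefin was then added from an 800 uM solution, and hydrolysis was followed at 480 nm.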
AmpC inh detg = qHTS Inhibitors of AmpC Beta-Lactamase (assay with detergent); P00811; AmpC hydrolysis of nitrocefin, absorbance 480 nm, 0.01% Triton; Potency, µM (titrated, usually from 114 µM), most hits filed as inhibitors; actives 0.041% (n = 370,000); AID 485294, 2010; further: nearly all actives have a fitted effect of over 25% in size
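20 mM phosphate pH 7.0 + 0.01% (detergent screen) or 0.0001% Triton X-100; 5.3 nM AmpC reagent; cpd preinc 15 min RT; nitrocefin (800 uM stock) to start; A480 q20 s × 4 min; Activity was normalised to no-enzyme and no-compound control wells.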
Large screens that a line does not name were inactive. The call rests on the fitted dose curve; in most records, active means well fitted curve in the direction sought with a large enough effect; inconclusive means small, poorly fitted or top-dose-only effect, or another doubt; inactive means no such curve, though single readings can be large; an effect the other way counts as inactive or inconclusive.

C=CCNC1=C(Cl)C(=O)c2ccccc2C1=O	Sm TGR block 45µM
CC(=O)c1ccc(NC(=O)CCS(=O)(=O)c2ccc3c(c2)n(C)c(=O)c(=O)n3C)cc1	Sm TGR block 39.8µM
CO[C@H]1C[C@@H]2CC[C@@H](C)[C@@](O)(O2)C(=O)C(=O)N2CCCC[C@H]2C(=O)O[C@H]([C@H](C)C[C@@H]2CC[C@@H](O)[C@H](OC)C2)CC(=O)[C@H](C)C=C(C)[C@@H](O)[C@@H](OC)C(=O)[C@H](C)C[C@H](C)C=CC=CC=C1C	Sm TGR block 14µM
CCN(CC)C(=O)CSc1nc2cc3c(cc2c(=O)n1Cc1ccc(C(=O)NCCc2ccc(OC)c(OC)c2)cc1)OCO3	none (no result: AmpC no deterg)
C#CC[N+]1(CC#Cc2ccc(C#CC[N+]3(CC#C)CCOCC3)cc2)CCOCC1	none
COCCNC(=O)/C(C#N)=C/c1cn(CC(=O)NCc2ccco2)c2ccccc12	none
Cc1cc(C)cc(NC(=O)/C=C/c2ccc([N+](=O)[O-])s2)c1	none
CC1CCN(S(=O)(=O)c2ccc3c(ccn3CC(=O)NCc3ccccc3F)c2)CC1	none (no result: AmpC no deterg)
Cc1cccc(OCc2ccc(-c3nc(C#N)c(NCCN(C)C)o3)o2)c1	none (no result: AmpC no deterg)
N#Cc1nc(COc2cccc(Cl)c2)oc1NCCc1ccccc1	AmpC inh detg inconclusive (no result: AmpC no deterg)
COCCNCC(=O)Nc1ccc(C)c(S(=O)(=O)N2CCCCC2)c1	none
COc1ccc(C(=O)NCC(c2ccc3c(c2)OCO3)N2CCN(c3ccccc3F)CC2)cc1 (configuration not stated)	none (no result: AmpC no deterg)
Cc1cccc(N=C2NC(=O)/C(=C/C=C/c3ccco3)S2)c1C	Sm TGR block 10µM, AmpC no deterg 32µM
CCN1C(=NCc2cc(OC)c(OC)c(OC)c2)N[C@@H](c2cccc(F)c2)C(C(=O)OC)=C1C	none
CC1CCCCN1C(=O)c1ccc(C(=O)Nc2ccc(F)cc2)cc1 (configuration not stated)	AmpC inh detg inconclusive
O=C(NCc1ccc(F)cc1)C1CC(=O)N(Cc2ccco2)C1 (configuration not stated)	Sm TGR block 40µM
C/C(=N\O)c1cccc(Br)c1	none
COc1ccc(C(=O)NCS(=O)(=O)c2ccc(C)cc2)cc1	Sm TGR block 11µM
COc1cc(-c2nc(S(=O)(=O)c3ccc(C)cc3)c(N3CCOCC3)o2)cc(OC)c1OC	Sm TGR block inconclusive
O=S(=O)(c1ccccc1)c1nnn2c1nc(NCc1cccs1)c1sccc12	none (no result: AmpC no deterg)
COc1ccc(-c2nnnn2CCc2ccccc2)cc1	AmpC no deterg 0.199µM
O=C(Nc1nnc(N2CCCC2)s1)Nc1cc(F)ccc1F	none (no result: AmpC no deterg)
Brc1ccc(-c2nc3ncccn3c2NC2CCCCC2)o1	Sm TGR block 35µM
c1cncc(CNc2ccc3c(c2)OCO3)c1	Sm TGR block 16µM
COc1ccc(/C=C2\CN(Cc3ccccc3)C/C(=C\c3ccc(OC)c(O)c3)C2=O)cc1O	Sm TGR block 45µM
CN1C2CCC1/C(=C\c1ccccc1F)C(=O)/C2=C/c1ccccc1F	Sm TGR block 20µM
CCCOc1ccc(C2NC(=S)NC(C)=C2C(=O)c2ccccc2)cc1OC (configuration not stated)	AmpC no deterg inconclusive
NNC(=O)c1cccc(S(=O)(=O)Nc2cccc(C(F)(F)F)c2)c1	none
COc1ccc(OCC(=O)Nc2cccc3ncccc23)cc1	none
CCCCOc1ccc(OCCCN2CCOCC2)cc1	AmpC inh detg inconclusive
CCCN(CCC)CCNC(=O)c1cc2c(=O)n(C)c3ccccc3c2n1C	Sm TGR block 50µM, AmpC no deterg inconclusive, AmpC inh detg inconclusive
O=C(/C=C/c1cc(Br)ccc1O)c1ccco1	Sm TGR block 14µM
Cc1cc(O)c(CN2CCN(c3ccc(F)cc3)CC2)c2oc(=O)cc(C)c12	none (no result: AmpC no deterg)
CCC(=O)NC(c1ccc(C)cc1)c1cc(Cl)c2cccnc2c1O (configuration not stated)	none (no result: Sm TGR block, AmpC inh detg)
O=C(O)CCc1ccc(-c2ccc(Cl)cc2)o1	Sm TGR block 5µM
CN1/C(=C\C(=O)COC(=O)c2ccco2)C(C)(C)c2ccccc21	none
CN(c1ccc(-c2csc(NC(=O)C3CC(=O)N(Cc4ccco4)C3)n2)cc1)S(C)(=O)=O (configuration not stated)	none
Cc1ccc2cccc(NC(=O)c3cccc4c(Cl)cccc34)c2n1	none (no result: AmpC no deterg)
C=CCc1ccccc1OCc1nc2ccc(C)cc2[nH]1	none (no result: AmpC no deterg)
CN(Cc1ccccc1)C(=O)CC(=O)N(C)Cc1ccccc1	none
CCCN1C(=O)c2cc(C(=O)NC3CCCCCC3)ccc2C1O (configuration not stated)	AmpC no deterg 1.4µM, AmpC inh detg inconclusive
Cc1[nH]c2ccccc2c1/C=N/NC(=O)CCC(=O)NCc1ccccc1	none
CCN(CC)CCCNC(=O)c1cn(CC(C)C)c(=O)c2c1c1ccccc1n2C	Sm TGR block inconclusive
c1csc(C2C3=C(Nc4ncnn42)c2ccccc2OC3)c1 (configuration not stated)	Sm TGR block 44.7µM, AmpC inh detg inconclusive
CC(=O)N1CCN(c2csc3ccc(F)cc3c2=O)CC1	Sm TGR block 89.1µM (no result: AmpC no deterg)
CC(=O)c1cccc(NC(=O)CCS(=O)(=O)c2ccc3c(c2)n(C)c(=O)c(=O)n3C)c1	Sm TGR block inconclusive (no result: AmpC no deterg)
CN(c1ccccc1)S(=O)(=O)c1cccc(NC(=O)c2ccc(=O)[nH]c2)c1	none
CO/N=C(/CS(=O)(=O)c1ccc(C)cc1)c1ccc(OC)cc1	Sm TGR block 40µM
COc1cccc(CNC(=O)Cc2ccc(NC(=O)N3CCSc4ncccc43)cc2)c1OC	none (no result: AmpC no deterg)
CCOC(=O)c1ccc(NC(=O)CN2C(=O)CC(c3ccc(C)c(C)c3)=Nc3ccccc32)cc1	none (no result: AmpC no deterg)
Cc1[nH]c2ccccc2c1/C=N/NC(=O)c1cccc(S(=O)(=O)Nc2cccc(C(F)(F)F)c2)c1	AmpC no deterg 4.5µM (no result: Sm TGR block)
CCn1nc(C)c2c(-c3ccccc3)cc(=O)n(C(C)C(=O)Nc3cccc(F)c3)c21 (configuration not stated)	none (no result: AmpC no deterg)
CCOC(=O)c1sc2nc(CC(=O)OC)nc(NCCN(CC)CC)c2c1C	none
Cc1ccc(S(=O)(=O)c2cn(Cc3ccccc3F)c3cc4c(cc3c2=O)OCO4)cc1	none (no result: AmpC no deterg)
O=C(CN1C(=O)CCS(=O)(=O)c2ccccc21)Nc1ccc(Cl)cc1	Sm TGR block 50.1µM
CCCN1C(=O)SC(CC(=O)Nc2ccccc2)C1=O (configuration not stated)	none
Cc1ccc(Cc2nc3ccccc3nc2SCC(=O)N2CCCCC2)cc1	none (no result: AmpC no deterg)
COc1ccc(S(=O)(=O)n2nc(OC(=O)c3cccs3)cc2N)cc1	none
COc1cc(CN(C(=O)COc2ccccc2Cl)c2ccccn2)cc(OC)c1OC	none (no result: AmpC no deterg)
O=C(CC1(O)C(=O)Nc2ccccc21)c1ccc(-n2cccc2)cc1 (configuration not stated)	Sm TGR block 50µM
COc1cc(NC(=O)CCc2c(C)nc3c(-c4ccc(F)cc4)c(C)nn3c2C)cc(OC)c1OC	none (no result: AmpC no deterg)

Assay outcomes from PubChem BioAssay.
